What all share (experiment): DAPPL (digital affinity profiling via proximity ligation, sequencing); 10 mM Tris-HCl pH 7.5, 50 mM NaCl, 1 mM DTT, 4% glycerol, room temperature, 30 min; GST-TFs on glutathione beads, 16-mer random dsDNA library, 0.1% formaldehyde crosslink after washing; high values mean tight binding
One experiment has as its target T1, FLI1 (Homo sapiens, UniProt Q01543 1-452).
T1 sequence: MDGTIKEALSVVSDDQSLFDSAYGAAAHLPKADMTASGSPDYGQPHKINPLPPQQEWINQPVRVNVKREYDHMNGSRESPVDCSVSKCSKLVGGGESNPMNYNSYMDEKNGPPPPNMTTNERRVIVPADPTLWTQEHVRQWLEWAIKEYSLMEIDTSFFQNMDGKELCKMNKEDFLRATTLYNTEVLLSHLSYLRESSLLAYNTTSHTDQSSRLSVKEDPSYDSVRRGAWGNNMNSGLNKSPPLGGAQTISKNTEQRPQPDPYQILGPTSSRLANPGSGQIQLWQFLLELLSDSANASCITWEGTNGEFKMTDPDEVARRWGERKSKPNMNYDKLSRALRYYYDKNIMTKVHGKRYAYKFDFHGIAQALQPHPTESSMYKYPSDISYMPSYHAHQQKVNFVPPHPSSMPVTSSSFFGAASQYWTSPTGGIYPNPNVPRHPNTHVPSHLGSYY
The note with it: protein: recombinant; tags: N-terminal GST; dsDNA, one strand shown. An outline of the steps:
(§1)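 After expression in yeast as GST fusions, human transcription factors were bound to glutathione beads, DNA-barcoded and mixed with a tag-only sample. The pools were incubated with 200 nmole of a 16-mer random double-stranded DNA library in Tris/NaCl/DTT/glycerol buffer (30 min, room temperature), washed and crosslinked with 0.1% formaldehyde. Proximity ligation with BsaI/T4 ligase ran for 1 h at 37 °C, before PCR amplification and sequencing on an Illumina NextSeq500. Binding signal is a hexamer's read frequency for a factor divided by its frequency for the tag-only sample.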

For another experiment, the target named is T2, ELK1 (Homo sapiens, UniProt P19419 1-428).
T2 sequence: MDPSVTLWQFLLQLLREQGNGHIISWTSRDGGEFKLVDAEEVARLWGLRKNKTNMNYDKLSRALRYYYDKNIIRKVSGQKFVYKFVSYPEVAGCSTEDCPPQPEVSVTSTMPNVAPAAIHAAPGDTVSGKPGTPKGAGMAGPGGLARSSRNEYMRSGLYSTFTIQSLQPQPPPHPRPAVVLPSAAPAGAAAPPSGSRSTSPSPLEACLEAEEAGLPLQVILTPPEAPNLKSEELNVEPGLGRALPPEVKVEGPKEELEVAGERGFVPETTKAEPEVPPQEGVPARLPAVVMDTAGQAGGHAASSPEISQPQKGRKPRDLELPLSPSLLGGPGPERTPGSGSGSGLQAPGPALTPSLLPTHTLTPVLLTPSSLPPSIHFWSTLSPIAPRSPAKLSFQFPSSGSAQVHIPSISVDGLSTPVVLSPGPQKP
The note with it: protein: recombinant; tags: N-terminal GST; dsDNA, one strand shown. An outline of the steps: as §1

The target in a further experiment is T3, GABPA (Homo sapiens, UniProt Q06546 1-454).
T3 sequence: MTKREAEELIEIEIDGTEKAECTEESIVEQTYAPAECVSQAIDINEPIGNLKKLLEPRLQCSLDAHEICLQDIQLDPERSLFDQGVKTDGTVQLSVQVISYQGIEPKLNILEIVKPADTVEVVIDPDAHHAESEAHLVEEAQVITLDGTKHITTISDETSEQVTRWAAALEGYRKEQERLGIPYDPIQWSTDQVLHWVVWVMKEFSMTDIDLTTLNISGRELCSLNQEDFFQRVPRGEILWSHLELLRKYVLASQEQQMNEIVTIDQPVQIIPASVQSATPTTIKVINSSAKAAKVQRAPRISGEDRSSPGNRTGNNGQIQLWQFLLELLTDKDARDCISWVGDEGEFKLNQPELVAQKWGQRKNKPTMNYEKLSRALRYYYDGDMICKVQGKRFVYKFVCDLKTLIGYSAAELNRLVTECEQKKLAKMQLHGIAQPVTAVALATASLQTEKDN
The note with it: protein: recombinant; tags: N-terminal GST; dsDNA, one strand shown. An outline of the steps: as §1

Another experiment concerns the target T4, ERG (Homo sapiens, UniProt P11308 1-479).
T4 sequence: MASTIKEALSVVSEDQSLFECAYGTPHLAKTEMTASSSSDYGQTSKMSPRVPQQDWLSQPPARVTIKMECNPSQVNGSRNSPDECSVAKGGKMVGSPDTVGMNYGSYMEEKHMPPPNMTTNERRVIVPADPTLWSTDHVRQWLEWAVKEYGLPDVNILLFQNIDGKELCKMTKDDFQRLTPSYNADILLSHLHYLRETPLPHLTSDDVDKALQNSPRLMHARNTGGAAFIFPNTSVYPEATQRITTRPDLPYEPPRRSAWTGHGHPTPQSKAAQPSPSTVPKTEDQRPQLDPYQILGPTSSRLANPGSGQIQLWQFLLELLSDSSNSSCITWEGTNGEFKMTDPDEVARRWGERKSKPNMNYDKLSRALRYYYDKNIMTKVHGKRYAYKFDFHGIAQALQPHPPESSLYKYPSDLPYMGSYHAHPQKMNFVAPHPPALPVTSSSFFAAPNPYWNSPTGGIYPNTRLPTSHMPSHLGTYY
To be noted: protein: recombinant; tags: N-terminal GST; dsDNA, one strand shown. An outline of the steps: as §1

Another experiment has as its target ELF1 (Homo sapiens, UniProt P32519 1-619). The note with it: protein: recombinant; tags: N-terminal GST; dsDNA, one strand shown. An outline of the steps: as §1
The next experiment concerns the target T5, EHF (Homo sapiens, UniProt Q9NZC4 1-300).
T5 sequence: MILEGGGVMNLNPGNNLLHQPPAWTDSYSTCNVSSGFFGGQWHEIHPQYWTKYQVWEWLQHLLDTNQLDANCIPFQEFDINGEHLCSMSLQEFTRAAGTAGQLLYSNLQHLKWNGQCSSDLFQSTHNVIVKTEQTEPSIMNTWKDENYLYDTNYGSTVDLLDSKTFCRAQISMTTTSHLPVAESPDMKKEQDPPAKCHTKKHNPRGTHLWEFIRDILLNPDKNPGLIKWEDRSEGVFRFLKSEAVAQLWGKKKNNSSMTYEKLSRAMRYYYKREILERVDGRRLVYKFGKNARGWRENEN
To be noted: protein: recombinant; tags: N-terminal GST; dsDNA, one strand shown. An outline of the steps: as §1

The next experiment addresses SPI1 (Homo sapiens, UniProt P17947 1-270). The note with it: protein: recombinant; tags: N-terminal GST; dsDNA, one strand shown. An outline of the steps: as §1
The next experiment concerns the target SPIB (Homo sapiens, UniProt Q01892 1-262). The note with it: protein: recombinant; tags: N-terminal GST; dsDNA, one strand shown. An outline of the steps: as §1
In another experiment the target is T6, ELK3 (Homo sapiens, UniProt P41970 1-407).
T6 sequence: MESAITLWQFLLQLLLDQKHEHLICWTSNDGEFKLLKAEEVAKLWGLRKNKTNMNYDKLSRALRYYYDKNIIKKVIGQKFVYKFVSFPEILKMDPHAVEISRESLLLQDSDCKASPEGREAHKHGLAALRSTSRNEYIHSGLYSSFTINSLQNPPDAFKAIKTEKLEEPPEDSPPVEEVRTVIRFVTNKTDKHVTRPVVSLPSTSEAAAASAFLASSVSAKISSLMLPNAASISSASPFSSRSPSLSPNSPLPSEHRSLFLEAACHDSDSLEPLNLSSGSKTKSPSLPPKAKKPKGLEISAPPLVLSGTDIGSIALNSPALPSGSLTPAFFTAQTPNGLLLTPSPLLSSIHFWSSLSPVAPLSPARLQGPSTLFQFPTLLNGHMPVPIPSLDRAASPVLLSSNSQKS
To be noted: protein: recombinant; tags: N-terminal GST; dsDNA, one strand shown. An outline of the steps:
as §1

The target of another experiment is ETV5 (Homo sapiens, UniProt P41161 1-510). The note with it: protein: recombinant; tags: N-terminal GST; dsDNA, one strand shown. An outline of the steps: as §1
ETV5, sequence (P41161 whole entry): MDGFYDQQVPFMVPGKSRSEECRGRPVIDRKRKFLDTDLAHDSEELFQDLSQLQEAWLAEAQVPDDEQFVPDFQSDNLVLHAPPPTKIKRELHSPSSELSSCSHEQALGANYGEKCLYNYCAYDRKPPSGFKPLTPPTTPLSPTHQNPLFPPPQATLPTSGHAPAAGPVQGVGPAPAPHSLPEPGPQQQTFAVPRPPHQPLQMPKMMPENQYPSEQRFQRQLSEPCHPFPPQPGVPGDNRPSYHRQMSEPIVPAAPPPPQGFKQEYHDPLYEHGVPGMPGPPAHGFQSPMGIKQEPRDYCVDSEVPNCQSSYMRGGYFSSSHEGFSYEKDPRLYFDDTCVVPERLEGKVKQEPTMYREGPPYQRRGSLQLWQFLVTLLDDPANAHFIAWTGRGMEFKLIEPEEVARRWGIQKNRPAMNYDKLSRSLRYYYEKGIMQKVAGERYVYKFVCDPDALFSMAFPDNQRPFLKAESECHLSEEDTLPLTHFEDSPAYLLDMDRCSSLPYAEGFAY
In the next experiment the target is HSF1 (Homo sapiens, UniProt Q00613 1-529). The note with it: protein: recombinant; tags: N-terminal GST; chain copies: 3; dsDNA, one strand shown. An outline of the steps: as §1
HSF1, sequence (Q00613 whole entry): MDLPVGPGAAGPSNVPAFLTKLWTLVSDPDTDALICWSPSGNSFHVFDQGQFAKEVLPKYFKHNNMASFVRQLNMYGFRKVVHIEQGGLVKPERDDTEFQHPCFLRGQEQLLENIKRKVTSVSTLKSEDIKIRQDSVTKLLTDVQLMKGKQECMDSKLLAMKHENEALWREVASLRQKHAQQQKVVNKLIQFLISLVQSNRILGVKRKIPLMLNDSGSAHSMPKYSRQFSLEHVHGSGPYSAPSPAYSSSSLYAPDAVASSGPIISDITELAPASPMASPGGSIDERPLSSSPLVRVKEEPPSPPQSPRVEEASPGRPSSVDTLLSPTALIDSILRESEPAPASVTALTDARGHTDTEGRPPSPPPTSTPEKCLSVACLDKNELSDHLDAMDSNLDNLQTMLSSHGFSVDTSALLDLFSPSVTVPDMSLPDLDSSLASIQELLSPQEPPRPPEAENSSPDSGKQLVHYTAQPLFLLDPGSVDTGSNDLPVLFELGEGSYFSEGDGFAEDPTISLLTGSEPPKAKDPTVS
The target of another experiment is T7, SPIC (Homo sapiens, UniProt Q8N5J4 1-248).
T7 sequence: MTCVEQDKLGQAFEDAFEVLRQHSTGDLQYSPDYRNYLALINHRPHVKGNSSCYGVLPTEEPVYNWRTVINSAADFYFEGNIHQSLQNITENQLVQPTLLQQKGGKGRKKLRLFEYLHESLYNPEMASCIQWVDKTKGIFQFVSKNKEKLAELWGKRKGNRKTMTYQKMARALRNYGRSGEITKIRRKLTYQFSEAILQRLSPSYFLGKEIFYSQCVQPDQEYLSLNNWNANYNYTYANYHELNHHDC
To be noted: protein: recombinant; tags: N-terminal GST; dsDNA, one strand shown. An outline of the steps: as §1

The target of a further experiment is ELF4 (Homo sapiens, UniProt Q99607 1-663). The note with it: protein: recombinant; tags: N-terminal GST; dsDNA, one strand shown. An outline of the steps: as §1
ELF4, sequence (Q99607 whole entry): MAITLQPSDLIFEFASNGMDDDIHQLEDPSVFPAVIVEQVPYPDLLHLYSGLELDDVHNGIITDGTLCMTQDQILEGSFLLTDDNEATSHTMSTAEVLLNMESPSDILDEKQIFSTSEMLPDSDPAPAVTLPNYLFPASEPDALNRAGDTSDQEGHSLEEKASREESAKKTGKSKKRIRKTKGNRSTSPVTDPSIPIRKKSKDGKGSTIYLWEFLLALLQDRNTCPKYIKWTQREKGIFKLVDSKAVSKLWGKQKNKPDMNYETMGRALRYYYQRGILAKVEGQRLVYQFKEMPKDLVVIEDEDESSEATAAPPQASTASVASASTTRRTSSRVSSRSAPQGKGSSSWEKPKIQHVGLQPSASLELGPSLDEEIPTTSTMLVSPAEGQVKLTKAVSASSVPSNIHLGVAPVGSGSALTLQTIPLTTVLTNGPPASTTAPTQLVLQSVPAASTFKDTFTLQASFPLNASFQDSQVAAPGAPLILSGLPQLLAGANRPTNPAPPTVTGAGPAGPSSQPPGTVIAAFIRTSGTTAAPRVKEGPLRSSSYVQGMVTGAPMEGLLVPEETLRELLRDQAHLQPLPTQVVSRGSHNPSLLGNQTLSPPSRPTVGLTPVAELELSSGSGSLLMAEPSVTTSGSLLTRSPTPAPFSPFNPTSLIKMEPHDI
A further experiment addresses T8, ELK4 (Homo sapiens, UniProt P28324-2 1-405).
T8 sequence: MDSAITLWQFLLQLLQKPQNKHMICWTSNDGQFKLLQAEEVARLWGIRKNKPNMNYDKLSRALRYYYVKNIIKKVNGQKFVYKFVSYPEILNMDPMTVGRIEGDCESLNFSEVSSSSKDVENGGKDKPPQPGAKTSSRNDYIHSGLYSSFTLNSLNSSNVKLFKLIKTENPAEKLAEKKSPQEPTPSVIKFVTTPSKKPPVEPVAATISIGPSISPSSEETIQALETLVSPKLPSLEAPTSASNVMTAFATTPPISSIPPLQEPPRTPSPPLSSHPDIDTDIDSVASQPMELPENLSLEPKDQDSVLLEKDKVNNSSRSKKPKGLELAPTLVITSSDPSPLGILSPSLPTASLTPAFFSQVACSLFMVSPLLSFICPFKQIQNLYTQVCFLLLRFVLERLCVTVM
To be noted: protein: recombinant; tags: N-terminal GST; dsDNA, one strand shown. An outline of the steps:
as §1

The target of another experiment is T9, ETV2 (Homo sapiens, UniProt O00321 1-342).
T9 sequence: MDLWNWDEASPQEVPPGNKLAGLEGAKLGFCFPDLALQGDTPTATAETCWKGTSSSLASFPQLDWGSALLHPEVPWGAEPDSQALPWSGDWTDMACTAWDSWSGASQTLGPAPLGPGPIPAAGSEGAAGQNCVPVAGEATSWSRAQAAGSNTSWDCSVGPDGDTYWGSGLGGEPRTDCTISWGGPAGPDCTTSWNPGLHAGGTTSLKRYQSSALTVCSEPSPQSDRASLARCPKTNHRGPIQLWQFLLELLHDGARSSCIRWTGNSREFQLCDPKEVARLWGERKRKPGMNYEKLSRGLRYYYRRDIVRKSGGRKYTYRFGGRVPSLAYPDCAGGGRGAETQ
The note with it: protein: recombinant; tags: N-terminal GST; dsDNA, one strand shown. An outline of the steps:
as §1

Another experiment deals with T10, ELF3 (Homo sapiens, UniProt P78545 1-371).
T10 sequence: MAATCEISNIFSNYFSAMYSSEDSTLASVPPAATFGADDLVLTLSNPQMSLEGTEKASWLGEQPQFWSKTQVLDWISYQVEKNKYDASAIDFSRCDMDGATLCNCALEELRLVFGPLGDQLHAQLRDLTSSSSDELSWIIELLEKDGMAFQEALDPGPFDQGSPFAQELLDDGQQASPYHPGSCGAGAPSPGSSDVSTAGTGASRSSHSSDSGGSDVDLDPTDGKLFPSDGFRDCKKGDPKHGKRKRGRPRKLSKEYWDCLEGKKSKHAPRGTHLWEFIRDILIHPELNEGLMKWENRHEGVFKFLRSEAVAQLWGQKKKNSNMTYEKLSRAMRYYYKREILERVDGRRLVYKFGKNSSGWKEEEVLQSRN
To be noted: protein: recombinant; tags: N-terminal GST; dsDNA, one strand shown. An outline of the steps: as §1

Another experiment has as its target CRX (Homo sapiens, UniProt O43186 1-299). The note with it: protein: recombinant; tags: N-terminal GST; dsDNA, one strand shown. An outline of the steps: as §1
Another experiment has as its target ETV1 (Homo sapiens, UniProt P50549 1-477). To be noted: protein: recombinant; tags: N-terminal GST; dsDNA, one strand shown. An outline of the steps:
as §1

This is an account of results in paper PMC7862700, “An all-to-all approach to the identification of sequence-specific readers for epigenetic DNA modifications on cytosine”.

CRX, sequence (O43186 whole entry): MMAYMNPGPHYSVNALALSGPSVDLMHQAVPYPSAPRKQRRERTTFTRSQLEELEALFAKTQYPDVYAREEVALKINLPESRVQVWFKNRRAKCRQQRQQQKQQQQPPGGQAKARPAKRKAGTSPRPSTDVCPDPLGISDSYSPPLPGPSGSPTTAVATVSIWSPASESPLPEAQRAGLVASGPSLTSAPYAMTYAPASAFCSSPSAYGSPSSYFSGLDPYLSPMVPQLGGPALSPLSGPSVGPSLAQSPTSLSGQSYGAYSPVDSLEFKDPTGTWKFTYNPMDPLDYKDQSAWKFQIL
ELF1, sequence (P32519 whole entry): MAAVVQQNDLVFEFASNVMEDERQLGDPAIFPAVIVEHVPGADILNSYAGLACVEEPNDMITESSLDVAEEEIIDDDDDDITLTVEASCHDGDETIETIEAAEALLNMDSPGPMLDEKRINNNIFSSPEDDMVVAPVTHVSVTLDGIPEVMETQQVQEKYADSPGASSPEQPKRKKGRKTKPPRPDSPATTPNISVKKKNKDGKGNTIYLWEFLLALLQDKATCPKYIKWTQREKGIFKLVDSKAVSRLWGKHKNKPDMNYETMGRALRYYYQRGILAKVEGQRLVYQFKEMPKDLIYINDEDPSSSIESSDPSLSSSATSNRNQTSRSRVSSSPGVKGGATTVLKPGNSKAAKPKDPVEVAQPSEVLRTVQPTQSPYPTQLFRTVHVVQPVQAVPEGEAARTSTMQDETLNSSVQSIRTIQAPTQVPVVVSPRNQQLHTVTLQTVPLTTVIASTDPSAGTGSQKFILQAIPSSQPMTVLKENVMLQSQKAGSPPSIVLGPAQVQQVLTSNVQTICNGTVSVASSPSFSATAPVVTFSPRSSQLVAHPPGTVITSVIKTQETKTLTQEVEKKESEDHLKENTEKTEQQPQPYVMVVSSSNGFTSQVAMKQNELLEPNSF
SPIB, sequence (Q01892 whole entry): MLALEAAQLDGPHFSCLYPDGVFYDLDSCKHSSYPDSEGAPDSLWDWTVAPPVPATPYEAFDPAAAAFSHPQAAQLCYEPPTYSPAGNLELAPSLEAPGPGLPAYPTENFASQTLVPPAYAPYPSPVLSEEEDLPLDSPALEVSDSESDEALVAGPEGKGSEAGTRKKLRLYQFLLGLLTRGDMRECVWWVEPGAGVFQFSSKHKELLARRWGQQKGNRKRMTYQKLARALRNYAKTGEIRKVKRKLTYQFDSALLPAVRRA
ETV1, sequence (P50549 whole entry): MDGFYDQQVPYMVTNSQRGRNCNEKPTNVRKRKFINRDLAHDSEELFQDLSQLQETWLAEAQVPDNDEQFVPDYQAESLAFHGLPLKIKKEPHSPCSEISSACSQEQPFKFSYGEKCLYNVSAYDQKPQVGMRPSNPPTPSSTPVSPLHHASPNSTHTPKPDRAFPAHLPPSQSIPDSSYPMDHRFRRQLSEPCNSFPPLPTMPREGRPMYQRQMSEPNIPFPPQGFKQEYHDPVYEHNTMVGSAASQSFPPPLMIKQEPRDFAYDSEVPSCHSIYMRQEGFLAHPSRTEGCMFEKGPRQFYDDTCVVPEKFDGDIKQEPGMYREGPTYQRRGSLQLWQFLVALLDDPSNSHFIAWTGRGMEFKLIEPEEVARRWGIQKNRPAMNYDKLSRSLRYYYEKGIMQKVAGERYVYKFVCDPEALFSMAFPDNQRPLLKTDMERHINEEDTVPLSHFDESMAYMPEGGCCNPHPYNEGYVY

As for TAAGGT, the binding signal in the experiment with FLI1 was 1.12 fold enrichment (6-mer frequency, TF over GST control); in the experiment with ELK1, 1.08 fold enrichment (6-mer frequency, TF over GST control); in the experiment with GABPA, 1.14 fold enrichment (6-mer frequency, TF over GST control); with ERG, 1.01 fold enrichment (6-mer frequency, TF over GST control); in the experiment with ELF1, 1.04 fold enrichment (6-mer frequency, TF over GST control); with EHF, 1.17 fold enrichment (6-mer frequency, TF over GST control). Besides, the binding signal was 1.02 fold enrichment (6-mer frequency, TF over GST control) with SPI1; 1.07 fold enrichment (6-mer frequency, TF over GST control) with SPIB; 1.13 fold enrichment (6-mer frequency, TF over GST control) in the experiment with ELK3; 1.12 fold enrichment (6-mer frequency, TF over GST control) with ETV5; 1.1 fold enrichment (6-mer frequency, TF over GST control) in the experiment with HSF1; 1.11 fold enrichment (6-mer frequency, TF over GST control) with SPIC. The binding signal in the experiment with ELF4 is 1.19 fold enrichment (6-mer frequency, TF over GST control); in the experiment with ELK4, 1.06 fold enrichment (6-mer frequency, TF over GST control); with ETV2, 1.08 fold enrichment (6-mer frequency, TF over GST control); in the experiment with ELF3 it was 1.08 fold enrichment (6-mer frequency, TF over GST control); with CRX, 1.38 fold enrichment (6-mer frequency, TF over GST control); in the experiment with ETV1 it was 1.1 fold enrichment (6-mer frequency, TF over GST control).
